Measured values from PubChem BioAssay (NCATS).
Results filed as inconclusive are left out. Calls come from the whole dose curve; as a rule, active = well fitted curve in either direction with a large enough effect (not every such curve was filed as active); inconclusive = small, poorly fitted or top-dose-only effect, or another doubt; inactive = flat fitted curve, though single readings scatter.

Assay: Stat Signaling Pathway (AID 446);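 note: ME-180 cervical cancer cells given 40 pM IL-6 alongside compound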
Details: ME-180 SIE beta-lactamase reporter, IL-6 stimulated, 5 h; at 17.2 µM (top of the series) unless noted
Summary of the method: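 ME-180 cells carrying a SIE-driven beta-lactamase reporter are stimulated with 40 pM IL-6 for 5 h at 37C in the presence of compound. The 460/530 nm FRET substrate ratio is read after 2.5 h at RT. Data are normalised to 300 pM IL-6 and to 125 nM JAK inhibitor controls.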
% is set by controls: 0 for no effect and ±100 for the full control effect.

activity, negative = inhibition, inactive:
Cc1cccc(OCCN2CSC(=S)N(C)C2)c1 -7.42%
Cc1c(C)c2cc(Cl)c(O)c(CN3CCCC(C)C3)c2oc1=O (stereo unspecified) -3.87%
C=CCn1c(SCC#N)nc2c(c1=O)C(C)(C)Cc1ccccc1-2 -1.93%
COc1ccc2c(c1OC)C(=O)N1c3ccccc3C(=O)N(c3ccccc3F)C21 (stereo unspecified) -18.4%
COc1cc([C@@H]2[C@H]3CNCC=C3C(C#N)=C(N)C2(C#N)C#N)ccc1OC(C)C 10.8%
Fc1ccccc1-c1nc(NCCCN2CCOCC2)c2ccccc2n1 -7.69%
COc1cccc(-c2nc(N3CCC(C)CC3)c3ccccc3n2)c1O 5.63%
CCOc1cccc(-c2nnc3sc(-c4cc(OC)c(OC)c(OC)c4)nn23)c1 -10.4%
Cc1cc(Cn2ccnc2)c(C)cc1Cn1ccnc1 2%
COCc1[nH]nc2c1C(c1ccc(OC)cc1)C(C#N)=C(N)O2 (stereo unspecified) -11.4%
Cc1nnc(NCc2n[nH]c(=O)c3ccccc23)c2ccccc12 25.1%
Cn1c(Cl)cnc1C1CC(=O)c2cc(Cl)ccc2O1 (stereo unspecified) 0.321%
CN(C)CCCOC(=O)c1ccc(Cl)cc1Cl 2.76%
CN1CCN(CCC(=O)N2c3ccccc3Sc3ccc(Cl)cc32)CC1 6.36%
Cc1cc2c(c(=O)n1Cc1ccccn1)C(c1ccc3c(c1)OCO3)C(C#N)=C(N)O2 (stereo unspecified) -11.7%
COCCCn1cnc2c(c1=O)c1nc3ccccc3nc1n2CCc1ccccc1 -9.66%
